Measured values: PubChem BioAssay (NCATS)
Results filed as inconclusive are left out. Active and inactive are the calls of the source. The call rests on the fitted dose curve; in most records, active means well fitted inhibition curve with a large enough effect; inconclusive means small, poorly fitted or top-dose-only effect; inactive means flat fitted curve, though single readings scatter.

Test: qHTS for differential inhibitors of proliferation of Plasmodium falciparum line Dd2 (AID 1882); further: nearly all actives have a fitted effect of over 65% in size
Conditions: Potency: Plasmodium falciparum Dd2 proliferation inhibition; series mostly up to 28.7 µM; activity change, negative = inhibition: at the top concentration
From the text: NIH Molecular Libraries Probe Production Network [MLPCN]
NIH National Institute of Allergy and Infectious Diseases [NIAID]
NIH Chemical Genomics Center [NCGC]
Assay Provider: Xinzhuan Su, NIAID
Plasmodium falciparum is a virulent malarial parasite that kills 1-2 million people worldwide each year. Transmitted by mosquitoes, the sporozoite form of the parasite enters the blood stream to infect hepatocytes, where they become merozoites that infect red blood cells (erythrocytes). Within erythrocytes, merozoites begin a […] cycle of growth and division, after which the parasite is released to infect new red blood cells. Gametocytes, which form within erythrocytes as well, circulate in the bloodstream and are ingested by the mosquito, thereby completing the life cycle. To profile malarial isolates for differential chemical responses and to identify inhibitors of malarial growth, an assay that measures P. falciparum growth and replication within erythrocytes was employed. This assay uses a DNA binding fluorescent dye (SYBR Green) to detect parasite DNA following cell lysis. Because mature erythrocytes lack DNA, only Plasmodium-derived DNA is detected. The P. falciparum line Dd2, derived from a malarial isolate from […], was used.
NCGC Assay Protocol Summary:
The SYBR Green viability assay was adapted from a method described previously (Plouffe et al., 2008). For screening 3 ul culture medium was dispensed into 1536 well black clear bottom plates (Aurora Biotechnologies) using a Multidrop Combi (Thermo Fisher Scientific Inc.), 23 nL compounds in DMSO were added by a pin tool (Kalypsys), and 5 ul of erythrocytes infected with P. falciparum line Dd2 (0.3% parasitemia, 2.5% hematocrit final concentration) were added. The plates were incubated at 37 C in a humidified incubator in 5% CO2 for 72 h, and 2 ul lysis buffer (20 mM Tris HCl, 10 mM EDTA, […]% saponin, 1.6% triton X, 10X SYBR Green I supplied as 10,000X […] by Invitrogen) was added to each well. The plates were mixed for 25 sec with gentle shaking and incubated overnight at room temperature in the dark. The following morning, fluorescence intensity at 485(14) nm excitation and 535(25) nm emission wavelengths was measured on an EnVision (Perkin Elmer) plate reader. Plate reads were normalized relative to the control inhibitor (0.29 uM artemisinin) and vehicle (DMSO) wells present on each plate and then corrected by an algorithm using vehicle-only control plates at the beginning and end of the compound plate stack.
Plouffe D, Brinker A, McNamara C, Henson K, Kato N, Kuhen K, Nagle A, Adrian F, Matzen JT, Anderson P, Nam TG, Gray NS, Chatterjee A, Janes J, Yan SF, Trager R, Caldwell JS, Schultz PG, Zhou Y, Winzeler EA. […] Proc Natl Acad Sci U S A. 2008, 105(26), pp 9059-64.
Potency means the concentration at half of the fitted maximal effect.

Compound	activity change, negative = inhibition	Potency
CC[C@H](C)C(=O)O[C@H]1CCC=C2C=C[C@H](C)[C@H](CC[C@@H]3C[C@H](O)CC(=O)O3)C21 (some centres not stated)	-4.06% (inactive)	–
Cc1cc(N)c2ccccc2[n+]1CCCCCCCCCCCCCC[n+]1c(C)cc(N)c2ccccc21	–	355 nM (active)
O=S(=O)(O)C1CCNCC1	-0.831% (inactive)	–
Nc1nc(Cl)nc2c1ncn2[C@@H]1O[C@H](CO)[C@H](O)[C@H]1O	-20% (inactive)	–
C[C@]12C[C@H](O)C3[C@@H](CCC4=CC(=O)CC[C@@]43C)[C@@H]1CC[C@@H]2C(=O)CO (some centres not stated)	-22.3% (inactive)	–
Nc1nc(Cl)nc2c1ncn2[C@@H]1O[C@H](COP(=O)(O)OP(=O)(O)OP(=O)(O)O)[C@H](O)[C@H]1O	-0.911% (inactive)	–
C=C[C@@H]1CN2CC[C@@H]1C[C@@H]2[C@H](O)c1ccnc2ccc(OC)cc12	–	126 nM (active)
C#C[C@]1(O)CC[C@H]2C3CCC4=Cc5oncc5CC4(C)C3CCC21C (some centres not stated)	-10.9% (inactive)	–
C[C@H]1c2cccc(O)c2C(O)=C2C(=O)[C@]3(O)C(O)=C(C(N)=O)C(=O)C(N(C)C)[C@@H]3[C@@H](O)C21 (some centres not stated)	–	5010 nM (active)
CN1CCN(CC/C=C2/c3ccccc3Sc3ccc(S(=O)(=O)N(C)C)cc32)CC1	-19.3% (inactive)	–
Cc1c(C)c2c(c(C)c1O)CCC(C)(CN1CCN(c3cc(N4CCCC4)nc(N4CCCC4)n3)CC1)O2 (configuration not stated)	–	1260 nM (active)
COc1cc2c(cc1O)CCC1C2CC[C@]2(C)[C@@H](O)CC[C@@H]12 (some centres not stated)	-1.83% (inactive)	–
